Here are results for 40 molecules from PubChem BioAssay (EPA / NIEHS).

SMILES strings stand for the structures. Results filed as inconclusive are left out. Activity calls are given as the source filed them. The calls were made as follows: active = hit-call score of the fitted dose curve at least 0.9, where 1 is the maximum; inconclusive = response in the unintended direction; inactive = score below 0.9.

Norway rat Vesicular Monoamine Transporter (VMAT2), neurotransmitter transporter, Slc18a2 (gene 25549), sequence (Q01827 whole entry, looked up): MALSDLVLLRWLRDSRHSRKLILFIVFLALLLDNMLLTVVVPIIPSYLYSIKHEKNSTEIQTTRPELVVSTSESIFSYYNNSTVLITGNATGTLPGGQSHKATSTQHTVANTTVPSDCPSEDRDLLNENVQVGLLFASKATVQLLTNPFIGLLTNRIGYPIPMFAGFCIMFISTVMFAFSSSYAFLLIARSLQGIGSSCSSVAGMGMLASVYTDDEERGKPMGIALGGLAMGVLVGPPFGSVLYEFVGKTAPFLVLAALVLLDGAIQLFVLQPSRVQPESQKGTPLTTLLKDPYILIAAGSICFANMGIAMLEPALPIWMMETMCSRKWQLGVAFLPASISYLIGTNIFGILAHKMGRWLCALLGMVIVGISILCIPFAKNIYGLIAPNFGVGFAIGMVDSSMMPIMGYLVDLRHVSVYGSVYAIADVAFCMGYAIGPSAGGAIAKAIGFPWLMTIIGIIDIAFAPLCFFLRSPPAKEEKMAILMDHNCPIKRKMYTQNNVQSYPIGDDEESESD

The target in the assay is Norway rat Vesicular Monoamine Transporter (VMAT2), neurotransmitter transporter, Slc18a2 (gene 25549) (UniProt Q01827). The assay is described as follows: NVS_TR_rVMAT2: NovaScreen (NVS) Transporter Assay for Norway rat Vesicular Monoamine Transporter (VMAT2), neurotransmitter transporter (AID 2283376).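 Also: actives lower the bound radioligand signal below the DMSO level.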 On the procedure:
NVS_TR_rVMAT2 is a biochemical, single-readout assay that uses extracted gene-proteins from Rat forebrain in a tissue-based cell-free assay. Measurements were taken 1 hour after chemical dosing in a 96-well plate.NVS_TR_rVMAT2 is one of one assay component(s) measured or calculated from the NVS_TR_rVMAT2 assay. It is designed to make measurements of radioligand binding, a form of binding reporter, as detected with scintillation counting signals by Filter-based radiodetection technology.Data from the assay component NVS_TR_rVMAT2 was analyzed into 1 assay endpoint. This assay endpoint, NVS_TR_rVMAT2, was analyzed in the positive analysis fitting direction relative to DMSO as the negative control and baseline of activity. Using a type of binding reporter, loss-of-signal activity can be used to understand changes in the binding as they relate to the gene Slc18a2. Furthermore, this assay endpoint can be referred to as a primary readout, because the performed assay has only produced 1 assay endpoint. To generalize the intended target to other relatable targets, this assay endpoint is annotated to the transporter intended target family, where the subfamily is vesicular transporter.
Binding assays used specific radioligands (tritiated, iodinated) with non-radioactive competitive displacement ligands in agonist or antagonist protocols (as indicated) and various reference compounds and inhibitors to titrate specific binding to receptors and transporters. Most enzyme assays (CYPs, kinases, phosphatases, proteases, HDACs) used recombinant protein and specific substrates (fluorescence mostly, some colorimetric and radioactive) and inhibitors, followed by a biochemical separation of substrate and product. All assays for the biochemical HTS were initially run in duplicate at a single concentration (10 uM for CYP450 assays and 25 uM for all others). […] Each assay was run with positive and negative controls, and concurrent controls on every plate. The follow-up (secondary) screen tested active chemical-pairs in concentration series, as well as a few additional assays not tested in the primary screen, some selected negative inactives, and several cases re-run in the concentration series for confirmatory purposes.
In general, AC50 refers to the midpoint of the concentration-response curve, whichever way the signal moves. `O=C=NC1CCC(CC2CCC(N=C=O)CC2)CC1` (stereo not given): the AC50 is 9.03 µM (active). For the molecule `CCCCCCCCC(C)=O`, the call was inactive. Still for that read-out and setting: the entry for `C[Si]1(C)O[Si](C)(C)O[Si](C)(C)O[Si](C)(C)O1` is “inactive”; for `Oc1ccc2c(c1)-c1ccccc1C2` it is “inactive”; for `CCCCCCCCCCCCCCCC(=O)OC/C=C(C)/C=C/C=C(C)/C=C/C1=C(C)CCCC1(C)C` it is “inactive”. Turning to `O=C(OC[C@H]1O[C@@H](OC(=O)c2cc(O)c(O)c(OC(=O)c3cc(O)c(O)c(O)c3)c2)[C@H](OC(=O)c2cc(O)c(O)c(OC(=O)c3cc(O)c(O)c(O)c3)c2)[C@@H](OC(=O)c2cc(O)c(O)c(OC(=O)c3cc(O)c(O)c(O)c3)c2)[C@@H]1OC(=O)c1cc(O)c(O)c(OC(=O)c2cc(O)c(O)c(O)c2)c1)c1cc(O)c(O)c(OC(=O)c2cc(O)c(O)c(O)c2)c1`, the result was inactive.

On to `Cc1[nH]cnc1C[C@H]1CCc2c(C)c3ccccc3n2C1=O`, for which the AC50 is 0.755 µM (active). On the same count and under the same terms, as for `O=C(c1ccc(OCCN2CCCCC2)cc1)c1c(-c2ccc(O)cc2)sc2cc(O)ccc12`, the figure is 0.563 µM (active). For `CN(c1nccc(=O)[nH]1)C1CCN(c2nc3ccccc3n2Cc2ccc(F)cc2)CC1`, the outcome was inactive. On the same count and under the same terms, as for `O=c1c(-c2ccc(O)cc2)coc2cc(O)cc(O)c12`, the entry is “inactive”. Take `Cc1ccc(O)c(C(C)(C)C)c1`: the molecule was called inactive.

Regarding `N=C(N)c1ccc(OCCCCCOc2ccc(C(=N)N)cc2)cc1`, the AC50 is 5.98 µM (active).

In the case of `COc1cccc(O)c1`, the molecule was called inactive. Same read-out and setting: the entry for `CC1=C(C)S(=O)(=O)CCS1(=O)=O` is “inactive”; for `CCN(CC)c1ccc(N=Nc2ccccc2)cc1` it is “inactive”. Regarding `c1ccc(C[P+](c2ccccc2)(c2ccccc2)c2ccccc2)cc1`, the AC50 is 16.7 µM (active).

As to `CCOC(=O)CC(=O)OCC`, the call was inactive. The same measure, in the same setting: the entry for `O=C1c2ccccc2C(=O)c2c(Cl)cccc21` is “inactive”. In the case of `CCC(=C(c1ccc(O)cc1)c1ccc(OCCN(C)C)cc1)c1ccccc1`, the concentration at half-maximal activity (AC50) is 0.626 µM (active). As for `CCN(CCC#N)c1ccc(N=Nc2ccc([N+](=O)[O-])cc2)cc1`, the molecule was classed as inactive.

Turning to `COCCOc1cc2cc(C(=O)NC3CCN(C(C)C)CC3)n(CC(=O)Nc3ccc(Cl)cn3)c2cn1`, the outcome was inactive. Take `CCCOc1sc(C(=O)N2CCC(c3cc(CN)ccc3F)CC2)c(C)c1Br`: the AC50 is 2.89 µM (active). As for `O=Cc1ccccc1C=O`, the molecule was classed as inactive. Same read-out and setting: the entry for `O=C(NO)C1(NS(=O)(=O)c2ccc(Oc3ccc(F)cc3)cc2)CCOCC1` is “inactive”. As to `CS(=O)(=O)c1ccc(C2=C(c3ccccc3)C(=O)OC2)cc1`, the AC50 was 12.5 µM (active). The same measure, in the same setting: the figure for `CCOC(=O)O[C@H](C)OC(=O)c1ccc2c(c1)cc(C(=O)NC1CCN(C(C)C)CC1)n2Cc1cc(-c2ccc(Cl)s2)on1` is 5.06 µM (active). For `C/C=C\C/C=C/CCCCCCCCOC(C)=O`, the result was inactive.

On to `CC[N+](CC)(CC(=O)Nc1c(C)cccc1C)Cc1ccccc1`, for which the result was inactive. Still for that read-out and setting: as for `NNC(=O)c1ccncc1`, the entry is “inactive”. For the molecule `c1ccc(-c2nc3ccccc3[nH]2)cc1`, the concentration at half-maximal activity (AC50) is 6.56 µM (active). As to `Nc1ccc2c(c1)C(=O)c1ccccc1C2=O`, the result was inactive. Same read-out and setting: the entry for `NC(=NCCCCCCN=C(N)/N=C(\N)Nc1ccc(Cl)cc1)/N=C(\N)Nc1ccc(Cl)cc1` is “inactive”; for `CN1CCN(C)CC1` it is “inactive”; for `C=C(C)C(=O)OCCOCCOCCOC(=O)C(=C)C` it is “inactive”. Take `Cc1oc2c(NC(=O)c3c(Cl)cccc3Cl)cccc2c1C(C)(C)O`: the AC50 is 11.9 µM (active). Consider `[Cl][Dy]([Cl])[Cl]`, for which the molecule was classed as inactive.

Take `CC(=O)S[C@@H]1CC2=CC(=O)CC[C@]2(C)[C@H]2CC[C@@]3(C)[C@@H](CC[C@@]34CCC(=O)O4)[C@H]12`: the molecule was classed as inactive. The same measure, in the same setting: as for `CCOCN(C(=O)CS(=O)(=O)O)c1c(C)cccc1CC`, the entry is “inactive”.

Turning to `CS(=O)(=O)c1ccc([C@@H](CC2CCCC2)C(=O)Nc2cnccn2)cc1Cl`, the AC50 was 7.12 µM (active).

As to `CCCCC(CC)COC(=O)c1ccccc1C(=O)O` (stereo not given), the molecule was called inactive.
